Calls of active or inactive are those of the source.
How the values were obtained:
Albumin (Bos taurus) = Albumin (Bos taurus) (UniProt P02769); assay: bovine serum albumin binders on microarray, profiling panel, artefact control for SMM control protein annotation, biochemical, small-molecule microarray, Alexa647 label, 635/667 nm fluorescence (AID 1118); settings: BSA-A647 binding, fluorescence 635 nm, higher = more signal;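 also: score merges 667 nm emission intensity and signal-to-noise per printed compound spot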
Chain of Albumin (Bos taurus) (P02769 whole entry, looked up): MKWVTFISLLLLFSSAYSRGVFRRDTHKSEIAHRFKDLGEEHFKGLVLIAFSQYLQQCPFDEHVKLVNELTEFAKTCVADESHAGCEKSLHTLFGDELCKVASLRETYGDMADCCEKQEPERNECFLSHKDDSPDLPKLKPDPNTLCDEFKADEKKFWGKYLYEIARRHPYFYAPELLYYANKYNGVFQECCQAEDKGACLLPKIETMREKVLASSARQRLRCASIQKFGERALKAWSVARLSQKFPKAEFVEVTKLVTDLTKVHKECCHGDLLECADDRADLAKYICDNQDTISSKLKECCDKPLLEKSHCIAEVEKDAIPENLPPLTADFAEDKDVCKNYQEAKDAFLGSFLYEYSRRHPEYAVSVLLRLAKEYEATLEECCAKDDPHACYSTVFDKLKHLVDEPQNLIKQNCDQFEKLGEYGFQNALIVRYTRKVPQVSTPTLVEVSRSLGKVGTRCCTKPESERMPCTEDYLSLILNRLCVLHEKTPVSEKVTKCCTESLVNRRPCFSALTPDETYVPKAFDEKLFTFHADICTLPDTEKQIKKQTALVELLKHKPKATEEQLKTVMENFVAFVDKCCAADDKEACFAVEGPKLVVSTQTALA

[1] = small-molecule microarray binders of probe aXIP, primary screen, biochemical, NeuroSMM set, 635/667 nm fluorescence (AID 1119); settings: higher = more signal, called active from +8 up or from −8 down;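 also: probe is the protein aXip251-270 applied at 1 µg/mL to compound-printed slides; binding of probe to printed compounds measured as 667 nm fluorescence plus signal to noise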
[2] = small-molecule binders of probe aNOTCH3, primary screen, biochemical, small-molecule microarray, 635/667 nm fluorescence (AID 1120); settings: higher = more signal;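 also: probe is a biotin-tagged antibody raised against NOTCH3 rather than NOTCH3 protein; score merges spot fluorescence near 667 nm with spot signal to noise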
[3] = small-molecule binders of probe aNOTCH2, primary screen, biochemical, small-molecule microarray, 635/667 nm fluorescence (AID 1121); settings: higher = more signal;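 also: score merges feature fluorescence read at 667 nm with its signal to noise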
[4] = molecular target: Carbonic anhydrase 2 (Homo sapiens) (UniProt P00918); assay: CAII small-molecule binders, profiling panel, biochemical, small-molecule microarray, Alexa647-labelled CAII (AID 1122); settings: CAII-A647 binding fluorescence, higher = more signal
[5] = COS7 lysate on small-molecule microarray, probe aHis, 635 nm (AID 1123); settings: COS7 cell lysate, fluorescence, higher = more signal;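 also: z-score combines 667nm fluorescence intensity with signal-to-noise per printed compound spot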
[6] = compound binding in COS7 lysate, probe aLAP1, primary screen, cell lysate, small-molecule microarray (AID 1124); settings: probe aLAP1, fluorescence, higher = more signal;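 also: lysate comes from COS7 cells expressing LAP1 and is applied at 0.3 µg/mL; score merges spot fluorescence near 667 nm with signal-to-noise over triplicate slides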
Sam68 (KHDRBS1) = assay: Sam68 small-molecule binders, primary screen, biochemical, small-molecule microarray, 635 nm fluorescence (AID 1125); settings: small-molecule microarray binding, higher = more signal;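 also: score merges 667 nm channel intensity with signal to noise over triplicate slides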
[7] = test system: Chordin-like protein 2 (CHRDL2); assay: CHRDL2 small-molecule binders, primary screen, biochemical, small-molecule microarray, 635 nm fluorescence (AID 1126); settings: small-molecule microarray binding, fluorescence 635 nm; higher = more signal;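 also: printed compound slides probed with Chrdl2 protein at 4 µg/mL for 1 h at 4 C; score merges 667 nm emission intensity with signal to noise over three replicate slides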
[8] = molecular target: Concanavalin-A (Canavalia ensiformis) (UniProt P02866); assay: ConA small-molecule binders, primary screen, artefact control for SMM control protein annotation, biochemical, small-molecule microarray, Alexa647 label, 635 nm (AID 1127); settings: ConA-A647 binding fluorescence, higher = more signal;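 also: z combines 667 nm emission intensity with signal-to-noise across three replicate slides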
Chain of Concanavalin-A (Canavalia ensiformis) (P02866 whole entry, looked up): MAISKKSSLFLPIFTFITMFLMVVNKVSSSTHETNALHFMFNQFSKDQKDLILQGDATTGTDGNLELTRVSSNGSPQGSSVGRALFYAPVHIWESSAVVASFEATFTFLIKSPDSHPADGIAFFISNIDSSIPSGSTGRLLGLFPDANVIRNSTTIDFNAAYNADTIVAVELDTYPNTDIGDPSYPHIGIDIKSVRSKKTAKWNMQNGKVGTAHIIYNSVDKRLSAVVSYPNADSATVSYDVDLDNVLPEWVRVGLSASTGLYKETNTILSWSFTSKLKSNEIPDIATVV

[9] = anti-His antibody binders, primary screen, artefact control for SMM control protein annotation, biochemical, small-molecule microarray, 635 nm fluorescence (AID 1128); settings: anti-His Alexa647 antibody binding, higher = more signal;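 also: score merges feature fluorescence with signal-to-noise for each printed compound spot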
[10] = test system: Human papillomavirus type 1a E7 protein (residues 1-88); assay: HPV1a E7 small-molecule binders, primary screen, biochemical, small-molecule microarray, residues 1-88, 635 nm (AID 1129); settings: small-molecule microarray binding, fluorescence 635 nm; higher = more signal
[11] = molecular target: Focal adhesion kinase 1 (Homo sapiens) (UniProt Q05397); assay: small-molecule microarray binders of FAK, primary screen, biochemical, 635/667 nm fluorescence, BSA, DTT (AID 1130); settings: PTK2 binding, 635 nm fluorescence, higher = more signal;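 also: composite of spot emission at 667 nm and signal to noise over triplicate slides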
Chain of Focal adhesion kinase 1 (Homo sapiens) (Q05397 whole entry, looked up): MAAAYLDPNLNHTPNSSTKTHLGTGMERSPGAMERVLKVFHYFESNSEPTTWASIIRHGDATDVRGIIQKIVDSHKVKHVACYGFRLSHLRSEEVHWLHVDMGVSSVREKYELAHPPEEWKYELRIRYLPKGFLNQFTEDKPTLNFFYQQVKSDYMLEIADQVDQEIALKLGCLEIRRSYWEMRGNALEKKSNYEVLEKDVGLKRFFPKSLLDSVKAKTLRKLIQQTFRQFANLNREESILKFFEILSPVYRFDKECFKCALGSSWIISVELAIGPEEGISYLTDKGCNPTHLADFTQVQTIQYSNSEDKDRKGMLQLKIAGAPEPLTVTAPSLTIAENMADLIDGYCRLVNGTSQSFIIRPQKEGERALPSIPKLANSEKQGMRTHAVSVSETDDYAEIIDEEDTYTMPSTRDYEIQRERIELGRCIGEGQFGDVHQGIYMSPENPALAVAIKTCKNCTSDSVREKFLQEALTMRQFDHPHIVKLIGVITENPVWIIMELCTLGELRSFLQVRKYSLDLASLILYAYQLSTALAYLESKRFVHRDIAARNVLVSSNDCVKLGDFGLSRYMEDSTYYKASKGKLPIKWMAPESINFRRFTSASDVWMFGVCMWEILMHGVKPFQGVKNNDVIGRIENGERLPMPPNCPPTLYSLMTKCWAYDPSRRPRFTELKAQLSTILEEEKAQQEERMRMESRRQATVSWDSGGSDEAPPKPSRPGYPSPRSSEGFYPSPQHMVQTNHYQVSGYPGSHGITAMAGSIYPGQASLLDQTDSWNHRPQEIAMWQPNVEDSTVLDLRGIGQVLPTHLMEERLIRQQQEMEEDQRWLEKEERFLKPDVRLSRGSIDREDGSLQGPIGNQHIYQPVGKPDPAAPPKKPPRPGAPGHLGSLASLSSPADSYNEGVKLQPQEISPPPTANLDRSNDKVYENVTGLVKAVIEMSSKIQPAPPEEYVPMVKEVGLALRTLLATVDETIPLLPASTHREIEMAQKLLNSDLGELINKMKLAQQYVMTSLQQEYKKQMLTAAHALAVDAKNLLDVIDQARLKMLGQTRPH

[12] = test system: Fibrinogen (Alexa647-labelled); assay: fibrinogen binders on compound microarrays, profiling panel, artefact control for SMM control-protein annotation, biochemical, small-molecule microarray, 635/667 nm fluorescence (AID 1131); settings: fibrinogen-A647 binding fluorescence, higher = more signal;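 also: z-score merges 667 nm fluorescence with per-spot signal-to-noise over triplicate slides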
[13] = molecular target: Follistatin (Homo sapiens) (UniProt P19883); assay: follistatin binders on small-molecule microarrays, primary screen, biochemical, small-molecule microarray, 635/667 nm fluorescence (AID 1132); settings: FST binding, 635 nm fluorescence, higher = more signal
Chain of Follistatin (Homo sapiens) (P19883 whole entry, looked up): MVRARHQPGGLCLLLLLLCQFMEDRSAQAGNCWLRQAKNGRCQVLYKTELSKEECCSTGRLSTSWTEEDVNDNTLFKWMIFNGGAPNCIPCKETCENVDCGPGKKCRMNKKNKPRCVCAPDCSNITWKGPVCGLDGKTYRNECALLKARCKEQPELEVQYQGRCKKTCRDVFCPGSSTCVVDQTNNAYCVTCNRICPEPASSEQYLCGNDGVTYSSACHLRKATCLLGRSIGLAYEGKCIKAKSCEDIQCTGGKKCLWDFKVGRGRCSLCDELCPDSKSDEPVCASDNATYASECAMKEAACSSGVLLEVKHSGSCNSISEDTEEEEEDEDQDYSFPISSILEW

[14] = molecular target: Fibroblast growth factor 2 (Homo sapiens) (UniProt P09038); assay: FGF2 binders on small-molecule microarrays, primary screen, biochemical, small-molecule microarray, 635/667 nm fluorescence (AID 1133); settings: small-molecule microarray binding, FGF2, fluorescence 635/667; higher = more signal
Chain of Fibroblast growth factor 2 (Homo sapiens) (P09038 whole entry, looked up): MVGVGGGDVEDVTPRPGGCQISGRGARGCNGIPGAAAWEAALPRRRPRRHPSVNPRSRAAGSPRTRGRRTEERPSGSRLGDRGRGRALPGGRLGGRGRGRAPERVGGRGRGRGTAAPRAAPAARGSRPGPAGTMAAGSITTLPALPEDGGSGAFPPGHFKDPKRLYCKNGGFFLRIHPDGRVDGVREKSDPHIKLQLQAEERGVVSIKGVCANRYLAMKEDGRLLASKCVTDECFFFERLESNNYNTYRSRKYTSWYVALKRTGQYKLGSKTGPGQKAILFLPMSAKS

[15] = mitochondrial membrane potential change in A549 cells, profiling panel, cell-based, JC-1 fluorescence, basal, 24 h, 100 nL (AID 1138); settings: higher = more signal;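 also: A549 lung adenocarcinoma cells under basal conditions with no added stimulus; test concentration not given here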
Lefty1 = Lefty1 binders on small-molecule microarrays, primary screen, biochemical, small-molecule microarray, 635/667 nm fluorescence (AID 1139); settings: small-molecule microarray binding, fluorescence 635/667; higher = more signal
[16] = test system: wheat germ agglutinin (Triticum aestivum), Alexa647-labelled; assay: wheat germ agglutinin binders on compound microarrays, profiling panel, artefact control for SMM control-protein annotation, biochemical, small-molecule microarray, 635/667 nm fluorescence (AID 1140); settings: WGA-A647 binding, 635 nm fluorescence, higher = more signal;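 also: score merges 667 nm feature emission with signal to noise over triplicate slides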
[17] = molecular target: Luciferin 4-monooxygenase (Photinus pyralis) (UniProt P08659); assay: firefly luciferase enzyme inhibitors, primary screen, biochemical, luminescence, purified enzyme, 2006 set (AID 1141); settings: SteadyGlo luminescence, 30 min, higher = more signal, called active from +8 up or from −8 down;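 also: cell-free assay with purified firefly luciferase at 100 ng per well in PBS; test concentration not given here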
Chain of Luciferin 4-monooxygenase (Photinus pyralis) (P08659 whole entry, looked up): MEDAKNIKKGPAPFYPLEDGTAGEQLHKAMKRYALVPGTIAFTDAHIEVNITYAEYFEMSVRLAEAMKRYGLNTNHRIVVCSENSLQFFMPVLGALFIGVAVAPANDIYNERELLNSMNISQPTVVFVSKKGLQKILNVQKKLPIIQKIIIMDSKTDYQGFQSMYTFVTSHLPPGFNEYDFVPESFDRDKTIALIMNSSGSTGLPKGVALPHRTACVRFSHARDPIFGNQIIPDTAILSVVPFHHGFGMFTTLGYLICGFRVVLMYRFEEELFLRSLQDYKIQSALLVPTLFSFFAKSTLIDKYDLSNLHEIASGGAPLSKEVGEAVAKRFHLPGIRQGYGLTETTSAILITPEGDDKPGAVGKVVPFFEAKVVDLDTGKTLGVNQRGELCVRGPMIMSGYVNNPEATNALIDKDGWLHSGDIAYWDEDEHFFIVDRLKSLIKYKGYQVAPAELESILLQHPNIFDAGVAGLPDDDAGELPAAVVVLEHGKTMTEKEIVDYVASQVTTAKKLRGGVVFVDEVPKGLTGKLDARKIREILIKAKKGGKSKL

Structure (SMILES)	composite z-score (Albumin (Bos taurus))	composite Z-score [1]	composite z-score [2]	composite z-score [3]	composite z-score [4]	composite z-score [5]	composite z-score [6]	composite z-score (Sam68 (KHDRBS1))	composite z-score [7]	composite z-score [8]	composite z-score [9]	composite z-score [10]	composite z-score [11]	composite z-score [12]	composite z-score [13]	composite z-score [14]	z-score [15]	composite z-score (Lefty1)	composite z-score [16]	z-score [17]
COC(=O)CC=C[C@@H](C)[C@@H](C=NO[C@H](C)c1cn([C@H](CO)Cc2ccccc2)nn1)OC	0.113	0.215 (inactive)	0.118	-0.118	-0.16	0.188	0.456	0.804	0.944	0.254	3.43	0.544	-0.144	0.236	0.517	0.827	-0.826	0.71	0.268	-0.165 (inactive)
COC(=O)CC=C[C@@H](C)[C@@H](C=NO[C@@H](C)c1cc(-c2c(C)cc(C)cc2C)no1)NS(=O)(=O)c1ccc(C)cc1	-0.356	-0.136 (inactive)	-0.197	-0.115	-0.6	-0.238	-0.565	-0.723	-0.674	-0.985	-1.02	-0.888	-0.0927	-0.494	-1.58	-1.44	-0.0778	-1.55	-0.665	1.14 (inactive)
CC(=O)OC[C@H]1O[C@@H](ON=C(C)CCN2CCCc3nc(C)c(C)cc32)[C@H](OC(C)=O)[C@@H](OC(C)=O)[C@@H]1OC(C)=O	0.449	0.403 (inactive)	-0.0587	-0.0695	0.155	0.678	0.16	1.13	-0.144	1.03	0.269	1.15	0.36	0.602	0.881	0.664	-1.13	0.889	0.476	0.788 (inactive)
CCOC(=O)NN=C1C[C@@H](O)[C@@H](O)[C@@H]2[C@@H]3C(=O)N([C@@H](C)c4ccccc4)C(=O)[C@@H]3CC[C@@H]12	-0.899	-0.491 (inactive)	0.119	-0.0968	-0.0526	-0.374	0.129	1.23	1.02	-1.09	-0.43	0.0085	0.692	0.897	1.28	0.642	-0.337	1.3	0.193	0.685 (inactive)
O=C1[C@H]2[C@H]3[C@H](O)[C@H](O)CC(=NOC[C@@H](O)COCc4ccco4)[C@@H]3CC[C@H]2C(=O)N1C[C@@H]1CCCO1	0.63	0.381 (inactive)	-0.0345	-0.0986	-0.267	0.155	0.174	0.902	1.53	-0.281	0.142	-0.12	-0.288	-0.652	0.907	1.34	-0.00687	1.17	-0.559	0.31 (inactive)
O=C1CCCC=C1C(O)CCCCBr (stereo not given)	0.956	1.36 (inactive)	0.0242	0.0377	0.778	1.1	-0.101	0.381	0.0069	1.09	3.06	0.466	-0.0308	0.798	1.01	0.306	1.04	0.564	1.28	-1.97 (inactive)
CO[C@H](C1CCCCC1)[C@H](C)C=CCC(=O)OCCCc1ccccc1	-0.553	0.349 (inactive)	-0.125	-0.0751	-0.3	-0.856	-0.133	-0.53	0.562	-0.394	3.29	-1.15	0.114	-0.938	0.351	0.541	-0.00988	0.0696	-0.464	-1.02 (inactive)
CC(=O)OC[C@H]1O[C@H](C#Cc2ccccc2)C=C[C@@H]1OC(C)=O	0.243	-0.005 (inactive)	-0.0328	-0.136	0.0239	0.214	0.17	0.182	0.965	-0.0189	-0.223	0.262	-0.203	0.81	0.272	0.271	0.277	0.517	-0.361	-2.26 (inactive)
CC(C)=NOC[C@@H](C)[C@H](OCc1ccccc1)C(C)C	-0.0998	0.317 (inactive)	-0.165	-0.206	-0.389	-0.616	-0.228	-1.61	0.0109	-0.0651	0.164	-1.56	-0.15	-0.22	-0.476	-0.229	-0.375	-0.458	-0.351	-1.4 (inactive)
COc1ccc(O[C@H]2C=C[C@@H](c3ccccc3)O[C@@H]2CON=C(C)C)cc1	0.0254	0.537 (inactive)	0.201	-0.0548	0.153	0.136	-0.0187	-1.05	0.0435	0.0731	-0.732	-1.11	0.433	0.152	0.234	-0.287	-0.541	-0.0027	0.938	0.409 (inactive)
Cc1ccc(S(=O)(=O)N[C@H]2COC(=O)CC=C[C@H](C)[C@@H](NS(=O)(=O)c3ccc(C)cc3)COC(=O)CC=C[C@@H]2C)cc1	-0.109	-0.286 (inactive)	0.0282	-0.14	-0.0386	-0.364	-0.242	0.0236	0.477	0.128	-0.308	0.42	0.106	0.129	0.471	0.647	-0.617	0.556	0.0337	0.846 (inactive)
